HepG2 tox – qHTS for Inhibitors of TGF-b: Cytotox Counterscreen; AID 588856, 2011; Potency, µM (top dose mostly 46.1 µM), usual class: cytotoxic; HepG2 CAGA-GFP viability, ATP luminescence, 18 h; 410,000 compounds, 0.76% hits
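CellTiter-Glo luminescence gave cytotoxicity after 18 hours at 37 degrees C. The cells were HepG2 CAGA-GFP in 1% FBS DMEM, stimulated with 500 pg/mL TGF-beta after compound addition. %Activity was normalised to no-cell wells (complete cell-killing) and DMSO (no toxicity), and curves were fitted and classified.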
HT1080 IDH1KD tx – qHTS for induction of synthetic lethality in tumor cells producing 2HG: qHTS for the HT-1080-IDH1KD cell line | HT-1080 IDH1 knockdown viability, ATP luminescence, 48 h | Potency, µM (top dose mostly 46.1 µM), most hits filed as cytotoxic | 360,000 compounds, 2% hits
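Cytotoxicity counter-line: IDH1KD HT-1080, 48 h, CellTiter-Glo. Curves classed by r2, magnitude and activity.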
TDP1 cell CPT – qHTS for Inhibitors of human tyrosyl-DNA phosphodiesterase 1 (TDP1): qHTS in cells in presence of CPT | chicken DT40 Tdp1-/-;hTDP1 cells + 20 nM CPT, ATP luminescence, 48 h | 420,000 compounds, 12% hits | Potency, µM (titrated, usually from 46.2 µM), actives largely listed as inhibitors; further: nearly all actives have a fitted effect of over 55% in size
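Chicken DT40 Tdp1-/- cells complemented with human TDP1, 400 cells/well, exposed to compounds plus 20 nM camptothecin for at least 48 h at 37 C; viability read as ATP content by CellTiter-Glo luminescence.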
DT40 TDP1 no CPT – qHTS for Inhibitors of human tyrosyl-DNA phosphodiesterase 1 (TDP1): qHTS in cells in absence of CPT; DT40 Tdp1-/- hTDP1 cells, no CPT, ATP luminescence, 48 h; Potency, µM (series often up to 46.2 µM), actives largely listed as inhibitors; 420,000 compounds, 15% hits; further: nearly all actives have a fitted effect of over 55% in size
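Compound effects on proliferation are scored in DT40 Tdp1-/-;hTDP1 cells in the absence of CPT. ATP levels (CellTiter-Glo luminescence) are recorded after a ≥48 hr, 37 °C incubation.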
HT1080-NT tox – qHTS for induction of synthetic lethality in tumor cells producing 2HG: qHTS for the HT-1080-NT fibrosarcoma cell line; HT-1080-NT fibrosarcoma viability, CellTiter-Glo ATP luminescence, 48 h; Potency, µM (highest dose often 46.1 µM), hits mostly cytotoxic; 360,000 compounds, 1.6% hits;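 further: NT is the 2HG producing partner of a matched IDH1 knockdown line; nearly all actives have a fitted effect of over 55% in size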
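Viability of the 2HG-overproducing fibrosarcoma line after 48 hours of compound exposure at 37 degrees C was determined by luminescence with CellTiter-Glo, and concentration-effect curves were then fitted and categorized.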
TGFb inhibitor – qHTS for Inhibitors of TGF-b; HepG2 CAGA-GFP TGF-b/SMAD3 reporter, GFP fluorescence, 18 h; TGF-beta stimulated, 500 pg/mL final; Potency, µM (titrated, usually from 46.1 µM), usual class: inhibitors; 410,000 compounds, 1.2% hits; AID 588855, 2011; further: nearly all actives have a fitted effect of over 65% in size
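First, reporter cells (HEPG2 CAGA-GFP) rested 2 h at 37 degrees C. Next, compounds were pinned in and TGF-beta added to 500 pg/mL final. After 18 h, GFP was imaged per cell and summed per well.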
Hits are given with their value; . = inactive; ? = inconclusive; / = no result given; ! = not confirmed by another sample; [ ] = dose if it differs, or a comment. Sampled rows, rich in hits. Any-hit rate of the full collection: about 17%. The call rests on the fitted dose curve; in most records, active means well fitted curve in the direction sought with a large enough effect; inconclusive means small, poorly fitted or top-dose-only effect, or another doubt; inactive means no such curve, though single readings can be large; an effect the other way counts as inactive or inconclusive.

SMILES | HepG2 tox | HT1080 IDH1KD tx | TDP1 cell CPT | DT40 TDP1 no CPT | HT1080-NT tox | TGFb inhibitor
CC(C)c1cc(N2CCN(C(=O)c3ccco3)CC2)n2c(nc3ccccc32)c1C#N | . | . | 15µM | 21µM | . | .
O=C(c1cc(S(=O)(=O)N2CCOCC2)ccc1Cl)N1CCN(c2ccccn2)CC1 | . | . | . | ? | . | .
COc1ccc(N=C(C)C2=C(O)c3ccccc3C2=O)cc1 | . | . | 23µM | ? | . | .
Cc1ccc(N2C(=O)/C(=C/c3cccnc3)SC2=S)cc1 | . | . | . | . | . | .
Cc1ccccc1Nc1c(-c2cc(Br)ccc2F)nc2ccccn12 | . | / | . | . | / | .
CN(C)C(=O)CCc1ccc2c3c([nH]c2c1)[C@]1(C)[C@@H](C(=O)N2CCOCC2)C[C@H](CC(=O)NCC24CC5CC(CC(C5)C2)C4)C(=O)N1CC3 | . | . | 15µM | ? | . | .
COC(=O)C1CCCCN1Cc1ccc2c(c1)CN(C(=O)c1ccc(C)s1)CCO2 (configuration not stated) | / | / | .[9.04 µM] | . | / | /
CCC(Cc1ccccc1)NC(=O)Cn1ncc2c3ccccc3n(Cc3ccccc3)c2c1=O (configuration not stated) | . | / | 16µM | 16µM | / | .
CCOC(=O)c1c(C)n(-c2ccccc2)c2ccc(OC(=O)c3cc(OC)cc(OC)c3)cc12 | . | / | ? | 21µM | / | .
O=C(COc1coc(CN2CCN(c3cccc(Cl)c3)CC2)cc1=O)NC1CCCC1 | . | . | ? | 15µM | . | .
CC(C)N(C(=O)[C@H]1C[C@H](CC(=O)NCC23CC4CC(CC(C4)C2)C3)C(=O)N2CCc3c([nH]c4cc(CCC(=O)N(C)C)ccc34)[C@]12C)C(C)C | . | . | 6.5µM | 7.3µM | . | ?
COc1ccc(OC)c(S(=O)(=O)Oc2ccc(N)c3ccccc23)c1 | . | . | ? | 23µM | . | ?
Cn1c(=O)c2c(nc(C3CC4C5CCC(C5)C4C3)n2C)n(C)c1=O (configuration not stated) | . | . | ? | 16µM | . | .
COc1ccc(CN2c3c(Br)cccc3C(=O)CS2(=O)=O)cc1 | . | ? | ? | ? | 23µM | ?
CCOC(=O)c1cc(NC(=O)c2ccc(OC)cc2)c(=O)n2c1oc1ccc(Cl)cc12 | . | / | . | . | / | .
O=C(Nc1cccc([N+](=O)[O-])c1)C1C2CC/C=C\CCC21 (configuration not stated) | . | . | . | 18µM | . | ?
COc1ccc([N+](=O)[O-])cc1C(=O)Nc1ccc(Cc2ccncc2)cc1 | . | . | . | ? | . | .
CN(Cc1nc2ccccc2c(=O)[nH]1)C(=O)c1cccc(S(=O)(=O)N2CCCC2)c1 | . | . | . | . | . | .
Cc1ccc(C(=O)N/C(=C\c2ccc(-c3ccccc3[N+](=O)[O-])o2)C(=O)NCCCN2CCOCC2)cc1 | . | ? | 20.6µM | ? | ? | ?
COc1cccc([C@H]2Nc3ccc(S(=O)(=O)Nc4cc(C)ccc4C)cc3[C@H]3C=CC[C@H]32)c1 | . | / | 3.7µM | 5.2µM | / | ?
Cc1ccc(-n2[nH]c(C)c(/C=N/c3ccccn3)c2=O)cc1 | 10µM | ? | ? | ? | 7.1µM | .
N#Cc1ccc(/C=C/C(=O)c2ccco2)cc1 | . | . | 9.2µM | 10µM | . | ?
COC(=O)C1CN(S(=O)(=O)c2cc(OC)ccc2OC)CCS1 (configuration not stated) | . | . | . | . | . | .
CC(C)C1C(=O)N(Cc2cn(CC3CCCCC3)nn2)CCS(=O)(=O)N1Cc1ccc(-c2ccc(Cl)cc2)cc1 (configuration not stated) | . | ? | 9.2µM | 7.31µM | ? | ?
CCN(CC)c1ccc(C=Nc2cc(C)ccc2C)c(O)c1 | . | . | . | ? | . | .
SMILES | HepG2 tox | HT1080 IDH1KD tx | TDP1 cell CPT | DT40 TDP1 no CPT | HT1080-NT tox | TGFb inhibitor
COc1ccc(CN(C(=O)c2ccc(-c3ccccc3)[nH]2)C(C(=O)NCC2CCCO2)c2ccc(C)o2)cc1 (configuration not stated) | . | ? | ? | ? | . | .
FC(F)Sc1ccc(NC2=NCCCCC2)cc1 | . | . | . | . | . | .
O=C(Nc1cccc(-c2cccc(F)c2)c1)C1CCN(C2CCOCC2)CC1 | . | . | ? | ? | ? | .
Cc1cccnc1C(NC(=O)C1CCN(Cc2ccc3ccccc3n2)CC1)c1ccc(Cl)cc1 (configuration not stated) | . | ? | ? | 16µM | ? | .
COc1ccc(CCNC(=O)Nc2nnc([C@@H]3C[C@H](O)[C@@H](CO)O3)s2)cc1OC | . | . | . | . | ? | .
COc1cccc(-c2ccc(NC(=O)C3CCCN(Cc4cnc(C)n4C)C3)cc2)c1 (configuration not stated) | . | . | ? | ? | . | .
CCc1ccc(Cn2ncc3c(C(=O)O)cc(C)nc32)cc1 | . | . | . | . | . | .
NNCCc1ccccc1 | . | . | ? | 13µM! | . | .
O=C(Nc1cccc(S(=O)(=O)N2CCCC2)c1)c1cc(-c2ccccn2)nc2ccccc12 | . | . | 23µM | 21µM | . | .
Cc1ccc2nc3cc([N+](=O)[O-])cc([N+](=O)[O-])c3cc2c1 | . | . | 0.46µM | 0.58µM | . | .
Cc1ccc(NC(=O)CSc2ccc(-c3ccccn3)nn2)cc1 | . | ? | ? | ? | ? | ?
Cn1nc(-c2ccccc2)c(C(O)c2ccc(Cl)cc2)c1Cl (configuration not stated) | . | . | ? | ? | . | .
COc1ccc(-c2nc(CS(=O)CC(=O)NCc3ccc(Cl)cc3)c(C)o2)cc1OC (configuration not stated) | . | . | ? | ? | . | .
O=C(Cc1cccc(NC(=O)C2CCCN(C(=O)CCc3ccccc3)C2)c1)Nc1cccc(C(=O)N2CCCC2)c1 (configuration not stated) | . | . | 18.4µM | 23.1µM | . | .
Cc1ccc(C)c(NC(=O)CCN2CCCCC2)c1 | . | . | . | . | . | .

High-throughput results deposited in PubChem by National Center for Advancing Translational Sciences (NCATS).
